Compound activity: PubChem BioAssay, National Center for Advancing Translational Sciences (NCATS)
Rows were chosen to be rich in hits. Some 19% of all compounds tested hit in one or more screens of this group.
HT1080-NT tox: kills 2HG-producing HT-1080-NT fibrosarcoma cells. HT-1080-NT fibrosarcoma viability, CellTiter-Glo ATP luminescence, 48 h. Potency, µM (highest dose often 46.1 µM), for inactives: at the top dose activity, negative = less viability, actives largely listed as cytotoxic. hit rate 1.6% among 360,000;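 note: NT is the 2HG producing partner of a matched IDH1 knockdown line; potency is the fitted concentration of half-maximal effect; 0% = DMSO-treated cells and -100% = media-only wells without cells; nearly all actives have a fitted effect of over 55% in size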
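Read-out is CellTiter-Glo luminescence after 10 minutes at room temperature, following 48 hours' compound treatment of HT-1080-NT cells (750 cells/well, RPMI, 5% FBS, 37 degrees C).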
TDP1 cell CPT: growth inhibition of DT40 Tdp1-/-;hTDP1 cells with camptothecin (screen for TDP1 inhibitors) | chicken DT40 Tdp1-/-;hTDP1 cells + 20 nM CPT, ATP luminescence, 48 h | Potency, µM (top dose mostly 46.2 µM), for inactives: at the highest dose activity change, negative = growth inhibition, most hits filed as inhibitors | hit rate 12% among 420,000; note: potency is the fitted concentration of half-maximal effect; nearly all actives have a fitted effect of over 55% in size
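Chicken DT40 Tdp1-/- cells stably complemented with human TDP1 were seeded at 400 cells/well in medium containing 20 nM camptothecin, exposed to pin-transferred compounds, and grown at 37 °C for at least 48 hr. Viability was read as ATP luminescence.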
ELG1 DNA repair: ELG1-dependent DNA repair inhibition; HEK293T ELG1-luciferase reporter, luminescence, 16 h; DNA damage induced by 5-fluorouridine; Potency, µM (top dose mostly 46.1 µM), for inactives: top-dose activity change, negative = inhibition, usual class: inhibitors; hit rate 2.3% among 330,000; note: potency is the fitted concentration of half-maximal effect; nearly all actives have a fitted effect of over 55% in size
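HEK293T cells expressing luciferase-tagged ELG1 (2,000/well) received 5-Fluorouridine plus compound or DMSO for 16 hr at 37 °C. Luciferase was read by ONE-Glo luminescence after 30 min at room temperature.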
DT40 TDP1 no CPT: qHTS for Inhibitors of human tyrosyl-DNA phosphodiesterase 1 (TDP1): qHTS in cells in absence of CPT. DT40 Tdp1-/- hTDP1 cells, no CPT, ATP luminescence, 48 h. Potency, µM (titrated, usually from 46.2 µM), without a hit: at the highest dose activity change, negative = growth inhibition, actives largely listed as inhibitors. hit rate 15% among 420,000. AID 686978, 2013; note: potency is the fitted concentration of half-maximal effect; nearly all actives have a fitted effect of over 55% in size
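Luminescent ATP content (CellTiter-Glo) served as the growth readout. Knockout chicken DT40 cells expressing human TDP1 were exposed to compounds without camptothecin for a minimum 48 hr at 37 °C.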
IL1B secr inh: blocks inflammasome-driven IL-1 beta release. activity change, % at 57.5 µM. THP-1 LPS/ATP IL-1B secretion, AlphaLISA, 16 h; hits give low values. hit rate 4.7% among 360,000; in the data active = activity change below about -50%; inconclusive = mostly about -30% to -49%
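Secreted IL-1B measured by AlphaLISA bead assay after 16 h compound exposure of THP-1 cells; compounds (final up to 57.5 uM) added 1 h before LPS (250 ng/mL) and ATP (1.25 mM) stimulation; lower signal means less secretion.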
HT1080 IDH1KD tx: toxicity to HT-1080 IDH1 knockdown cells (counter line). HT-1080 IDH1 knockdown viability, ATP luminescence, 48 h. Potency, µM (doses to about 46.1 µM), for inactives: at the highest dose activity, negative = toxicity, usual class: cytotoxic. hit rate 2% among 360,000. AID 686971;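 note: potency is the fitted concentration of half-maximal effect; 0% = DMSO wells and -100% = cell-free medium wells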
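Using the IDH1-knockdown HT-1080 line run in the same batch and compound series as the NT line, viability after 48 h at 37 °C was determined by CellTiter-Glo luminescence and expressed as % activity.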
Active calls of the source: *; i = inactive; ? = inconclusive; . = no result shown. Unless noted, calls come from the whole dose curve; as a rule, active = well fitted curve in the direction sought with a large enough effect; inconclusive = small, poorly fitted or top-dose-only effect, or another doubt; inactive = no such curve, though single readings can be large; an effect the other way counts as inactive or inconclusive. Unless noted, % is set by controls: 0 for no effect and ±100 for the full control effect.

SMILES	HT1080-NT tox	TDP1 cell CPT	ELG1 DNA repair	DT40 TDP1 no CPT	IL1B secr inh	HT1080 IDH1KD tx
CCn1c(=NC(=O)c2ccc3c(c2)OCCO3)sc2c(C)ccc(OC)c21	.	?	.	23µM*	.	.
CCCC(=O)N1CCN(c2ccc([N+](=O)[O-])cc2Cl)CC1	1%	?	-7%	?	-2	1%
O=C(COC(=O)CC1CCCC1)Nc1ccc(Cl)cc1	0%	-8%	?	2%	-8	-12%
CCN(CC)S(=O)(=O)c1ccc(OC)c(NC(=O)OCc2ccccc2)c1	?	-3%	-16%	?	22	-12%
COc1cc(Cl)c(C)cc1NC(=O)CSC1=NCCS1	-4%	?	-5%	?	?	0%
COc1ccc(-c2cc(C)no2)cc1S(=O)(=O)N1CCOc2ccccc21	0%	?	-3%	18µM*	22	-5%
COc1ccc(C(CNC(=O)COc2ccc(F)cc2Cl)N2CCCCC2)cc1 (centres undefined)	18%	23µM*	-2%	21µM*	12	10%
Cc1cccc(C)c1NC(=O)CN(C)S(=O)(=O)c1ccc2c(c1)n(C)c(=O)c(=O)n2C	.	-7%	.	-11%	.	.
O=S1(=O)NC(CC2=CCCCC2)C2CCCCC2O1 (centres undefined)	29%	7.3µM*	-4%	-25%	13	11%
CCN(CC)c1ccc(CN(C(=O)c2cccs2)C2CCS(=O)(=O)C2)cc1 (centres undefined)	4%	?	4%	?	-28	-6%
O=C(NCC1CCCO1)c1cc([N+](=O)[O-])ccc1N1CCC(Cc2ccccc2)CC1 (centres undefined)	-6%	?	23µM*	23µM*	-12	-27%
C=CCN1C=C2C(=O)C(C)(OC(=O)c3cnc4ccccc4n3)C(=O)C=C2C=C1/C=C/COC (centres undefined)	-11%	?	.	16µM*	-2	-7%
Cc1noc(C)c1S(=O)(=O)N1CCN(C(c2ccccc2)c2ccc(Cl)cc2)CC1 (centres undefined)	-3%	?	?	13µM*	46	-1%
COc1cccc(OC)c1C(=O)Nc1cc(C)nn1-c1nc2ccccc2[nH]1	6%	16µM*	?	9.2µM*	14	0%
OC(c1ccc2ccccc2c1)c1ncc(-c2ccc(C(F)(F)F)cc2)[nH]1 (centres undefined)	?	?	.	?	-8	?
CC(C)Cn1cnc2c(SCc3ccccc3)nc(N)nc21	-14%	-4%	.	?	-50*	-13%
CCOc1ccc(CCNC(=O)NCc2noc3ccc(C)cc23)cc1	.	-24%	.	?	.	.
CC(C)Oc1cccc(C(=O)Nc2ccc3oc(-c4ccccc4)nc3c2)c1	.	?	.	21µM*	.	.
N#Cc1c(C#N)c(-c2ccccc2)n(-c2ccccc2)c1N	-24%	15µM*	?	12µM*	-15	-21%
CCOC(=O)C(=NC(C)CC)NNc1ccc(Br)cc1 (centres undefined)	16µM*	?	2%	?	16	?
c1ccc(N2CCOCC2)c(Nc2nc3ccccc3n3cnnc23)c1	-3%	21µM*	?	16µM*	-10	-7%
Cc1c(C(=O)N2CCN(c3ccccn3)CC2)sc2ncnc(N3CCN(c4ccccc4)CC3)c12	-9%	?	.	12µM*	-18	-5%
COc1ccc(C(=O)c2cn(Cc3ccccc3F)c3cc4c(cc3c2=O)OCCO4)cc1OC	.	?	.	21µM*	.	.
Cc1ccc(O)c(NC(=O)Cc2ccc3ccccc3c2)c1	?	5%	-3%	8%	-65*	-14%
Cc1ccc(Cc2c(-c3cccc(Cl)c3)nc3c(C)cc(Br)cn23)cc1	4%	15µM*	.	21µM*	0	1%
SMILES	HT1080-NT tox	TDP1 cell CPT	ELG1 DNA repair	DT40 TDP1 no CPT	IL1B secr inh	HT1080 IDH1KD tx
COc1ccccc1-c1noc(CCC(=O)Nc2cc(C(F)(F)F)ccc2Cl)n1	-8%	-21%	-9%	?	2	-2%
O=C(CCC(=O)N1Cc2ccccc2Oc2ncccc21)NCc1ccccc1Cl	.	-26%	.	?	.	.
COC(=O)[C@]12CCCCC=C1N(Cc1ccc3c(c1)OCO3)C(=O)[C@H](CC(=O)NCc1cccc3ccccc13)C2	?	?	.	?	-11	-19%
COc1ccc(Cl)cc1-n1c(N)c(C(N)=O)sc1=S	5%	16µM*	13%	21µM*	14	-2%
Cc1ccc2sc(N(CCCN(C)C)C(=O)c3nc4ccccc4s3)nc2c1C	?	13µM*	-11%	6.5µM*	-29	21µM*
Cc1ccc(NC(=O)CN(C)C(=O)CSc2nnc(C)s2)cc1	18%	1%	?	-4%	-5	5%
CCOC(=O)c1c(C)nc(C)c(C(=O)OCC)c1-c1ccccc1	5%	-6%	?	2%	32	-13%
COc1ccc(CN(C)S(=O)(=O)c2nnc(NC(=O)c3cccc(F)c3)s2)cc1	?	-17%	?	?	29	?
COc1ccccc1CNc1ncnc2c1nc1n2CCCC1	.	?	.	8.2µM*	.	.
CC1CCN(C(=O)CCNC(=O)c2ccccc2Cl)CC1	4%	1%	9%	21%	-8	7%
Cc1cc2c(=O)n(Cc3ccco3)c(SCC(=O)NCc3ccco3)nc2s1	?	-22%	16%	-21%	-1	-25%
CCc1ccc(C(=O)c2cn(CC(=O)Nc3cc(F)ccc3F)c3nc(C)ccc3c2=O)cc1	.	-7%	.	-1%	.	.
COC(=O)Nc1c(-c2ccccc2)nc2ccc(Cl)cn12	-5%	-21%	7%	-16%	-2	4%
COc1ccccc1-c1cc(NCc2cnc(C)cn2)ncn1	.	14%	.	6%	.	.
CCn1c(-c2csc3c2CCCC3)n[nH]c1=S	12%	29µM*	?	23µM*	-5	13%
COc1ccc(-c2cc(NC=O)c3ncc(-c4ccc(OC)c(OC)c4)n3c2)c(OC)c1	0.0073µM*	0.041µM*	.	0.033µM*	15	0.082µM*
